# Pol iota inh: DNA polymerase iota (human) inhibition; 1% of 390,000 active; Potency, µM (doses to about 115 µM), without a hit: at the highest dose activity, negative = inhibition, usual class: inhibitors; AID 588590; Q9UNA4; Pol iota fluorescent replication assay, 10 min; further: potency means the concentration at half of the fitted maximal effect
#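 Pol iota at 10 nM preincubated 15 min with compounds at room temperature; reaction started with fluorescent substrate, 50 nM final. Fluorescence read kinetically at 0 and 10 min; buffer-only wells as negative control.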
# Pol eta inh-1: inhibitors of human DNA polymerase eta; Potency, µM (series often up to 114 µM), for inactives: at the highest dose activity change, negative = inhibition, hits mostly inhibitors; recombinant Pol eta, fluorescent DNA replication assay; 1.2% of 390,000 active; Q9Y253; AID 588591; further: potency means the concentration at half of the fitted maximal effect; on the % scale 0 is the no-effect control and ±100 the full control effect
#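 Fluorescent replication assay: 50 nM final substrate added after a 15 min room-temperature compound preincubation with 10 nM enzyme. Signal taken at 0 min and again at 10 min.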
# WRN inhibitor: inhibitors of human WRN helicase; Q14191; WRN helicase unwinding, fluorescent forked duplex, kinetic; Potency, µM (highest dose often 114 µM), for the others: at the top dose activity change, negative = inhibition, actives largely listed as inhibitors; 0.46% of 360,000 active; AID 651768; further: potency means the concentration at half of the fitted maximal effect; on the % scale 0 is the no-effect control and ±100 the full control effect; nearly all actives have a fitted effect of over 55% in size
#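 Fluorescence dequenching readout, ex 525 nm/em 598 nm, kinetic mode: forked duplex DNA (100 nM final) with adjacent fluorophore and quencher unwound by WRN (20 nM final) with 2 mM ATP. Compound preincubation 15 min, room temperature.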
# FEN1 inh: human FEN1 inhibition; P39748; Recombinant FEN1 flap cleavage, fluorescence, 15 min; Potency, µM (highest dose often 114 µM), for inactives: top-dose activity change, negative = inhibition, hits mostly inhibitors; 0.35% of 390,000 active; AID 588795; further: potency means the concentration at half of the fitted maximal effect; on the % scale 0 is the no-effect control and ±100 the full control effect; nearly all actives have a fitted effect of over 65% in size
# Target sequence (P39748 whole entry, looked up): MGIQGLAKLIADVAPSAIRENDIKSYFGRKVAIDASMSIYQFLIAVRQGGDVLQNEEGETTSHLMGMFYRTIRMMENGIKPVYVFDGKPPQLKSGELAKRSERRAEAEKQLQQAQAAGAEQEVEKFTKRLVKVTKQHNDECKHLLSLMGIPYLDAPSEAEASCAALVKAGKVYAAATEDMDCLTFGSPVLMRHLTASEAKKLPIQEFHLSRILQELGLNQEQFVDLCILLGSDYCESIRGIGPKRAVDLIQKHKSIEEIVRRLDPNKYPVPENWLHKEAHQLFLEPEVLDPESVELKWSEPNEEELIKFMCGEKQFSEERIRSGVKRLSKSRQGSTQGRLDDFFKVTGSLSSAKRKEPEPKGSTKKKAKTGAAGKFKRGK
#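 FEN1 at 10 nM preincubated with compounds 15 min at room temperature, then flap DNA substrate added at 50 nM final. Signal read at 0 and 15 min; concentration-response fitted with four-parameter Hill equation.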
# Pol kappa inh-1: DNA polymerase kappa (human) inhibition; purified Pol kappa, fluorescent DNA synthesis assay, 10 min; Potency, µM (top dose mostly 107 µM), for the others: at the top dose activity, negative = inhibition, usual class: inhibitors; 0.53% of 400,000 active; AID 588579; further: potency means the concentration at half of the fitted maximal effect; on the % scale 0 is the no-effect control and ±100 the full control effect
#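 Fluorescent qHTS in 1536-well format: enzyme (10 nM) and compound sat 15 min at room temperature before 50 nM substrate (final) was added. Signal taken at 0 and 10 min; no-enzyme buffer wells were negative controls.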
# POLB inh: inhibitors of human DNA polymerase beta; P06746; Pol beta primer extension/strand displacement, fluorescence kinetic; Potency, µM (doses to about 114 µM), inactives show at the top dose activity change, negative = inhibition, usual class: inhibitors; 1.3% of 340,000 active; AID 485314; further: potency means the concentration at half of the fitted maximal effect; on the % scale 0 is the no-effect control and ±100 the full control effect
#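 Pol beta (10 nM) was preincubated with compound for 15 min at room temperature. The reaction was then started with 50 nM substrate and read immediately and after a further 10 min at room temperature.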
# TbPGK inh: blocks T. brucei phosphoglycerate kinase; shares compounds with Pol kappa inh-1; TbPGK coupled GAPDH assay, Kinase-Glo luminescence; Potency, µM (highest dose often 57.5 µM), for inactives: top-dose activity change, negative = inhibition, most hits filed as inhibitors; 79% of 500 active; AID 686980; further: potency means the concentration at half of the fitted maximal effect; on the % scale 0 is the no-effect control and ±100 the full control effect; nearly all actives have a fitted effect of over 65% in size
# Target sequence (P07378 whole entry, looked up): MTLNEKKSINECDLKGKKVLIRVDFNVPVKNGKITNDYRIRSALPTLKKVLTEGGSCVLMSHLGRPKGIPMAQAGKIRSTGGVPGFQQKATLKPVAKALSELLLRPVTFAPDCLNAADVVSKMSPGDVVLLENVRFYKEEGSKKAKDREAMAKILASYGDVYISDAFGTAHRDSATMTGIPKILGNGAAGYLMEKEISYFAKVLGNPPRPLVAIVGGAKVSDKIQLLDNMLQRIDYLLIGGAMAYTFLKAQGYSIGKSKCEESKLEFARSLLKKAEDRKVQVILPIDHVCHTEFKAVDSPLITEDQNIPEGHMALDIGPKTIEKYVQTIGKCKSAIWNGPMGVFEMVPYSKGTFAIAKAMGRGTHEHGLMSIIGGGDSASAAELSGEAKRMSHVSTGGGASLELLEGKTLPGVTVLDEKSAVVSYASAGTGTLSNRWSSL
# POLI cherry-pick: Human Pol iota inhibitor confirmatory assay; 77% of 1,500 active; shares compounds with Pol kappa inh-1; Potency, µM, most hits filed as inhibitors; AID 720496; Pol iota primer extension, TAMRA/BHQ fluorescence; further: potency means the concentration at half of the fitted maximal effect
# GALK inh confirm: confirmation of human galactokinase (GALK) inhibitors; Potency, µM (titrated, usually from 115 µM), without a hit: at the top dose activity, negative = inhibition, most hits filed as inhibitors; shares compounds with Pol eta inh-1; 70% of 150 active; purified GALK, Kinase-Glo ATP depletion luminescence; AID 2015
# GALK redox cs: counter-screen for GALK inhibitors: redox cycling H2O2 generation | shares compounds with Pol eta inh-1 | Phenol red-HRP H2O2 redox cycling, absorbance 600 nm | Potency, µM (top dose mostly 115 µM), for inactives: at the highest dose activity change, negative = H2O2 signal, actives largely listed as inhibitors | 40% of 150 active
# HEK293 viability: HEK-293 cytotoxicity, GALK inhibitor secondary. 10% of 170 active. HEK-293 viability, ATP luminescence (CellTiter-Glo), 24/48 h. shares compounds with Pol eta inh-1. Potency, µM (titrated, usually from 46.1 µM), for the others: at the highest dose activity change, negative = cytotoxicity, usual class: inhibitors; further: potency means the concentration at half of the fitted maximal effect; on the % scale 0 is the no-effect control and ±100 the full control effect
# Pol kappa inh-2: confirmation of human DNA polymerase kappa inhibitors; purified Pol-kappa, fluorescent strand-displacement substrate; shares compounds with Pol eta inh-1; 76% of 920 active; Potency, µM, actives largely listed as inhibitors; AID 720501; further: potency means the concentration at half of the fitted maximal effect
# Pol eta inh-2: Pol eta (human) inhibition, cherry-pick confirmation. shares compounds with Pol eta inh-1. Pol eta primer extension, TAMRA/BHQ fluorescence, 10 min. Potency, µM, usual class: inhibitors. 64% of 2,600 active. AID 720502; further: potency means the concentration at half of the fitted maximal effect
# * hit, by the source's call; ? = inconclusive; . = not tested or not shown; [ ] = another dose, or the depositor's remark. A selection: hits, their analogues and other compounds. The true share with any hit is near 2.4%. The call rests on the fitted dose curve; in most records, active means well fitted curve in the direction sought with a large enough effect; inconclusive means small, poorly fitted or top-dose-only effect, or another doubt; inactive means no such curve, though single readings can be large; an effect the other way counts as inactive or inconclusive.
SMILES,Pol iota inh,Pol eta inh-1,WRN inhibitor,FEN1 inh,Pol kappa inh-1,POLB inh,POLI cherry-pick,Pol eta inh-2,others
COc1ccc(NC(=O)CN(C)C(=O)c2cccc(-n3cccc3)c2)cc1,12.6µM*,11.2µM*,44.7µM*,-12.1%,44.7µM*,.,29.9*,67.5*,
Cc1ccc2nc(Cn3cc(C(F)(F)F)ccc3=O)cc(=O)n2c1,62.7%,-10.6%,1.8%[57.1 µM],-1.5%,-17.1%,0.0%,.,.,
COc1cc2c(C(=O)N(C)c3cc(Cl)ccc3OC)cn(CC(C)C)c(=O)c2cc1OC,25.4%,-18.3%,.,-15.3%,-13.5%,47.3%,.,.,
Cc1nc2sc(C(=O)Nc3ccc(F)cc3)c(N)c2c(-c2ccc(Br)cc2)c1C(=O)Nc1ccc(Cl)cc1,-23.6%,2.4%,.,-1.1%,9.2%,16.9%,.,.,
COc1cc(OC)c2c(-c3ccccc3)cc(=O)oc2c1C(CC(=O)N1CCCC1)c1ccc(N(C)C)cc1 (stereo not drawn),-7.3%,.,.,-24.2%,-10.4%,.,.,.,
COc1cc(/C=C(\C#N)c2nc3ccccc3[nH]2)ccc1OCc1ccc(F)cc1,?,79.4µM*,.,?,-21.1%,11.2µM*,67*,?,
NS(=O)(=O)c1ccc(N=Nc2ccc(=O)[nH]c2O)cc1,?,10µM*,50.1µM*,79.4µM*,?,6.31µM*,37.7*,?,TbPGK inh=5.17µM*;Pol kappa inh-2=15*
Cn1c(SCC(=O)N/N=C/C=C/c2ccco2)nc2ccccc21,35.5µM*,14.1µM*,?,?,79.4µM*,22.4µM*,67*,75.7*,
CCC1CN(C(=O)N2CCC(C(=O)NCCc3ccc(OC)cc3OC)CC2)c2cc(C)ccc2O1 (stereo not drawn),1.6%,-10.3%,.,0.5%,-7.9%,-0.8%,.,.,
COCCOC(=O)c1[nH]c2c(c1C)C(=O)CC(c1ccco1)C2 (stereo not drawn),-79.0%,12.6µM*,?,?,22.4µM*,11.2µM*,42.3*,37.9*,
NC(=O)Cc1ccc(C(=O)CSc2nnc(-c3ccncc3)n2C2CC2)s1,14.1µM*,12.6µM*,?,?,79.4µM*,.,?,75.7*,
Cn1c(SCc2ccccc2)nccc1=O,51.8%,-20.9%,2.8%,4.1%,-1.0%,.,.,.,
COc1cccc(N=c2oc3ccc(OC)cc3cc2-c2nc3ccccc3[nH]2)c1,?,44.7µM*,?,?,-35.8%,?,33.6*,75.7*,
Cc1ccc(NC(=O)CN(C)C(=O)Cc2ccc(Cl)c(Cl)c2)cc1,11.9%,-14.5%,-6.7%,-2.3%,-4.3%,-2.3%,.,.,
C=CCNc1nc(N)c([N+](=O)[O-])c(Nc2ccccc2OC)n1,12.5%,3.5%,-6.0%,-15.9%,-16.2%,11.4%,.,.,
COC(=O)c1cc(C)nc2c1C(=O)C(=O)C=C2N1CCOCC1,1.26µM*,4.47µM*,?,-23.2%,-9.6%,-7.7%,5.97*,5.36*,TbPGK inh=4.61µM*;GALK inh confirm=5.3µM*;GALK redox cs=2.66µM*;HEK293 viability=8.88µM*
O=C(CCNS(=O)(=O)c1ccc(Br)s1)Nc1ccc(Br)cc1,-1.8%,-12.8%,.,10.3%,-12.2%,-2.5%,.,.,
O=C(/C=C/c1ccco1)N(c1ccccn1)c1ccccn1,?,8.91µM*,50.1µM*,?,31.6µM*,3.55µM*,16.8*,23.9*,
COc1ccc(CCNc2nc(SCc3ccccc3Cl)nc3ccccc23)cc1OC,5.8%,-11.4%,.,11.4%,-8.9%[60.1 µM],-0.7%,.,.,
C[C@@H]1C(=O)O[C@H]2C[C@@]34[C@H]5C[C@@H](C(C)(C)C)[C@]36[C@H](OC(=O)[C@H]6O)O[C@]4(C(=O)O5)[C@]21O,.,.,.,.,5.8%[60.1 µM],.,.,.,
O=C(CC1(O)C(=O)N(CCc2ccccc2)c2ccccc21)c1ccco1 (stereo not drawn),-12.4%,?,1.8%,-4.8%,-7.9%,9.0%,.,.,
O=C1/C(=C\c2cc(Cl)c(O)c(Cl)c2)SC(=S)N1Cc1ccccc1,10µM*,50.1µM*,11.2µM*,50.1µM*,-27.7%,?,84.4*,.,GALK inh confirm=26.6µM*;GALK redox cs=5.5%;HEK293 viability=?
N#Cc1ccccc1N1CCN(C(=O)c2ccc(NC(=O)c3ccc(Br)o3)cc2)CC1,22.4µM*,22.4µM*,-25.8%,-6.8%,70.8µM*,.,?,75.7*,Pol kappa inh-2=?
Nc1c(C(=O)O)cnc2c(-c3ccc(Cl)cc3)cnn12,37.3%,-15.8%,?,-17.1%,-5.5%,2.6%,.,.,TbPGK inh=?
COc1ccc2c(C)nc(Nc3nc(C)c(C)c(=O)[nH]3)nc2c1,8.3%,?,1.7%[57.1 µM],44.7µM*,10.8%,200.4%,53.2*,75.7*,
SMILES,Pol iota inh,Pol eta inh-1,WRN inhibitor,FEN1 inh,Pol kappa inh-1,POLB inh,POLI cherry-pick,Pol eta inh-2,others
C=CCNC(=O)COC(=O)c1c2c(nc3ccccc13)CCC2,22.4µM*,35.5µM*,?,-19.1%,89.1µM*,22.4µM*,?,53.6*,
Cc1cc2nc(-c3ccc(OCc4ccccc4F)cc3)cc(C(F)(F)F)n2n1,?,-20.6%,.,17.1%,-2.1%,4.1%,.,.,
O=C(O)CCN1C(=O)/C(=C\c2cccc(Oc3ccccc3)c2)SC1=S,25.1µM*,39.8µM*,?,?,?,?,?,75.7*,
CCN(C(=O)CCS(=O)(=O)c1cc(Br)cc2c1N(C(=O)C1CC1)CC2)c1cccc(C)c1,-6.9%,-6.7%,.,-3.8%,0.0%,-17.7%,.,.,
CCNc1nc(NCC)n2c(SCC(=O)Nc3ccc(OC(F)F)cc3)nnc2n1,?,?,-15.3%[11.6 µM],1.7%,-12.2%,.,.,?,
Cc1cccc2c1NC(=O)C2=O,8.91µM*,8.91µM*,28.2µM*,?,50.1µM*,.,42.3*,16.9*,Pol kappa inh-2=15*
